Compounds with a hit are over-represented: about 2% of the library has one in this group of screens.
INS promoter inh – TRM-6 insulin promoter activity inhibition. TRM-6 cells (human fetal islet line), insulin promoter-eGFP reporter, imaging; reporter expression induced with tamoxifen. AID 1273. 130,000 tested, 0.9% active. inhibition, % at 2 µM;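 active = inhibition above the mean plus 3 SD, with well images judged a real hit on visual review, cut at about 60% in these data, passing the limit was not always enough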
PERK inh – inhibitors of human PERK kinase; Q9NZJ5; CHO PERK-DD fusion, SEAP luminescence translation reporter; inhibition, % at 5.6 µM; 220,000 tested, 0.17% active;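 active = inhibition above the mean inhibition of all tested compounds plus 3 SD, set separately per screening campaign, cut at about 2.9% in these data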;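 also: PERK kinase domain activated by AP20187 dimerizer at 100 nM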
eIF4E 4G PPI – blocks eIF4E binding to eIF4G. P63073+Q04637. TR-FRET eIF4E-eIF4GI(517-606) binding, 2 h. inhibition, % at 21.7 µM. 220,000 tested, 0.37% active. AID 782;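 active = inhibition above about 30%, limit read from the data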
Autophagy mod – modulators of autophagy. AID 463193. calls only at 10 µM (by protocol). 190,000 tested, 0.98% active. MEF GFP-LC3 puncta imaging; test concentration mostly 10 µM;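 active = percentage of spot-positive cells more than 3 SD above its plate mean, without a fluorescence outlier flag or 80% toxicity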
Ins promoter up – MIN6 insulin promoter up-regulation. MIN6 insulin promoter-GFP reporter, high-content imaging; active compounds read high. z-score at 5 µM. 190,000 tested, 0.3% active;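 active = z-score above 3 at 5 µM with at least 500 cells counted in the well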
Each line names hits and unclear results; the compound was inactive in the other large screens.

NC(=O)c1c(NC(=O)C2COc3ccccc3O2)sc2c1CCN(Cc1ccccc1)C2 (centres undefined)	Autophagy mod active
Cc1cccc(Nc2nnc(SCC(=O)NC(=O)Nc3ccc4c(c3)OCCO4)s2)c1	none
O=S(=O)(NCCc1ccncc1)c1ccc(S(=O)(=O)N2CCCCCC2)cc1	none (no result: INS promoter inh)
COc1ccc(CC(=O)OCc2cc3ccccc3[nH]c2=O)cc1	none (no result: INS promoter inh, Ins promoter up)
O=c1[nH]c2ccc(Cl)cc2c(O)c1Cc1ccccc1	INS promoter inh 73
Cc1ccc(N(C)C(=O)c2ccc(CNc3c(N4CCC(C)CC4)c(=O)c3=O)cc2)cc1	none (no result: INS promoter inh, Autophagy mod)
CCOC(=O)CSc1nnc(CNC(=O)c2ccc(S(=O)(=O)N3CCCC3)cc2)n1C	INS promoter inh 90.0 (no result: Ins promoter up)
Cc1nn(C)cc1/C=N/NC(=O)Cn1cncn1	none (no result: INS promoter inh, Autophagy mod)
COc1cc(OC)c(NC(=S)NCc2ccc(F)cc2)cc1Cl	none
CC/C(=N/Nc1cccc(C)c1)c1cnnc(SC)n1	Autophagy mod active
CCOC(=O)c1sc(=NC(=O)CCS(=O)(=O)c2ccccc2)n(C)c1C	none
Cc1cc(C)c(C#N)c(SCC2COc3ccccc3O2)n1 (centres undefined)	Ins promoter up 3.5
CCOC(=O)c1c(NC(=O)CSc2nc(C)cc(C)c2C#N)sc(C(C)=O)c1C	Autophagy mod active (no result: INS promoter inh)
O=C1c2ccncc2C(=O)N1c1cccc(Cl)c1	PERK inh 4.0
CCOc1cc(/C=N\Nc2ccc([N+](=O)[O-])cc2)ccc1OCC(=O)Nc1ccc(C)c(C)c1	Autophagy mod active (no result: Ins promoter up)
O=C(OCC(=O)N1CCCC1)c1cncc(Br)c1	INS promoter inh 100
CCOC(=O)c1nc(N2CCN(C(=O)OCC)CC2)c2c3c(sc2n1)CCCC3	Autophagy mod active (no result: INS promoter inh)
COc1ccc(OC)c(/C=N/NC(=O)Cc2nc3ccccc3[nH]2)c1	none
Cc1ccc(/C=C(\C#N)C(=O)Nc2c(C)cccc2C)s1	none
CCOC(=O)N1CCC(NC(=O)c2cc(S(=O)(=O)N3CCCC3)cn2C)CC1	none
Cc1ccc2[nH]c3c(=O)n(N)c(=O)[nH]c3c2c1	none (no result: INS promoter inh, Autophagy mod)
COc1ccc(-n2c(SCC(=O)N/N=C/c3ccccc3OCC(=O)O)nc3ccccc3c2=O)cc1	none (no result: INS promoter inh, Autophagy mod, Ins promoter up)
Cc1ccc(N2CC(O)=C(c3nc4ccccc4c(=O)[nH]3)C2=N)cc1C	Autophagy mod active
O=C(CN1CCOCC1)Nc1ncc(Br)cc1Br	PERK inh 3.2 (no result: INS promoter inh)
COc1ccccc1CNC(=S)Nc1ccc2nc(N3CCN(C)CC3)cc(C)c2c1	none
CCN(CC)Cc1c(O)ccc2c([N+](=O)[O-])c(C)n(-c3ccc(OC)cc3)c12	INS promoter inh 78 (no result: Ins promoter up)
CCOC(=O)c1sc(NC(=O)CSc2n[nH]c(-c3ccccc3)n2)c(C#N)c1C	Autophagy mod active (no result: INS promoter inh)
